Here are results for 40 compounds from PubChem BioAssay (NCATS).

Structures are written as SMILES. Inconclusive results are not listed. A call without a number means that no potency is given here. Activity calls are given as the source filed them. The call rests on the fitted dose curve; in most records, active means well fitted inhibition curve with a large enough effect; inconclusive means small, poorly fitted or top-dose-only effect; inactive means flat fitted curve, though single readings scatter.
Potency means the concentration at half of the fitted maximal effect.

For one assay, the system named is CP286. As to the kind of experiment: qHTS profiling for inhibitors of Plasmodium falciparum proliferation (AID 504749). Further: nearly all actives have a fitted effect of over 60% in size. The conditions noted are these: P. falciparum in erythrocytes, SYBR Green DNA, 72 h; series mostly up to 28.7 µM. The method in brief:
(§1)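 Fluorescence of SYBR Green-bound parasite DNA, read at 485/535 nm, served as the growth measure. Infected erythrocytes were cultured with compound 72 h; artemisinin (0.29 uM) and DMSO wells defined the normalization range.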
For orientation: In qHTS, concentration-response curves come from the screen itself.
For the compound `C#C[C@]1(O)CC[C@H]2[C@@H]3CCc4cc(OC)ccc4[C@H]3CC[C@@]21C`, the Potency entry was “inactive”.

As for `CCCCNC(=O)NS(=O)(=O)c1ccc(N)cc1`, the Potency result was “inactive”.

In the case of `Nc1ccc(C(=O)NCC(=O)O)cc1`, the Potency entry is “inactive”.

Consider `OC1C(O)C(O)C(O)C(O)C1O` (stereo not given), for which the Potency result is “inactive”.

Take `O=S(=O)(O)c1ccc(O)cc1`: the Potency entry is “inactive”.

Consider `COc1cc(C(=O)NCc2ccc(OCCN(C)C)cc2)cc(OC)c1OC`, for which the Potency entry is “inactive”.

For the compound `COc1cc(C)nc(-n2nc(C)cc2OC)n1`, the Potency entry is “inactive”.

On to `CC(=O)Oc1ccc(C)cc1`, for which the Potency result was “inactive”.

With `CC(=O)NC(=O)c1ccccc1O`, the Potency entry is “inactive”.

Regarding `FC(F)(F)C(F)(F)C(F)(F)C(F)(F)C(F)(F)C(F)(F)C(F)(F)C(F)(F)Br`, the Potency result is “inactive”.

Turning to `c1ccc(-c2nc[nH]c2-c2ccccc2)cc1`, the Potency entry was “inactive”.

`CCNC(=O)NCc1cccc(Cl)c1`: the Potency result was “inactive”.

On to `O=C(O)Cc1csc(-c2ccc(Cl)cc2)n1`, for which the Potency entry was “inactive”.

Turning to `Nc1nc(-c2ccccc2)c(Br)c(=O)[nH]1`, the Potency entry was “inactive”.

As to `O=c1[nH]c(=O)n([C@H]2C[C@H](O)[C@@H](CO)O2)cc1F`, the Potency entry is “inactive”.

In the case of `CC(=O)Nc1ncc([N+](=O)[O-])s1`, the Potency entry is “inactive”.

Turning to `Cc1cccc(C)c1NC(=O)CN1CCCCCC1`, the Potency result was “inactive”.

As to `CC[C@H](c1ccc(O)cc1)[C@@H](CC)c1ccc(O)cc1`, the Potency result is “inactive”.

Turning to `Cc1c(-c2ccccc2)oc2c(C(=O)OCCN3CCCCC3)cccc2c1=O`, the Potency result is “inactive”.

On to `CCCCCCCCCCCCCCCCO`, for which the Potency entry was “inactive”.

Regarding `Oc1ccccc1C=NCc1ccccc1`, the Potency entry is “inactive”.

For `CCN(CC)CCNC(=O)COc1ccc(OC)cc1`, the Potency entry is “inactive”.

For `COc1cc(N)c(Cl)cc1C(=O)NC1CCN(Cc2ccccc2)CC1`, the Potency entry is “inactive”.

On to `Cc1cc(NS(=O)(=O)c2ccc(N)cc2)nc(C)n1`, for which the Potency result was “inactive”.

For the compound `CC(=O)OC[C@H]1O[C@@H](n2ncc(=O)[nH]c2=O)[C@H](OC(C)=O)[C@@H]1OC(C)=O`, the Potency result is “inactive”.

Take `CCOc1ccccc1OCCN[C@H](C)Cc1ccc(OC)c(S(N)(=O)=O)c1`: the Potency entry was “inactive”.

For `O=C(NCCc1c[nH]c2ccccc12)c1cccnc1`, the Potency entry is “inactive”.

As for `Cc1ccccc1OCC(O)CO` (stereo not given), the Potency entry is “inactive”.

Turning to `Cc1cc(C)cc(OCC2CNC(=O)O2)c1` (stereo not given), the Potency entry was “inactive”.

Consider `CCOc1cc(OCC)c(C(=O)CCC(=O)O)cc1OCC`, for which the Potency entry was “inactive”.

As for `N#CCC(=O)NN`, the Potency entry was “inactive”.

Consider `O=C(O)C(Cc1cc(I)c(O)c(I)c1)c1ccccc1` (stereo not given), for which the Potency entry was “inactive”.

`CCCCCCCC/C=C\CCCCCCCCN`: the Potency entry is “inactive”.

As to `CC1=C(C(=O)O)N2C(=O)[C@@H](NC(=O)[C@H](N)c3ccccc3)[C@H]2SC1`, the Potency entry was “inactive”.

Take `CCN(CC)CCNc1ccc(CO)c2sc3ccccc3c(=O)c12`: the Potency is 2 µM (active).

`Cl/C(=C\n1cncn1)c1ccc(Cl)cc1Cl`: the Potency entry was “inactive”.

As to `CCCCCCCCCCCCCCCC(=O)O`, the Potency result is “inactive”.

Take `CC(C)CCCC(C)N` (stereo not given): the Potency entry is “inactive”.

`CCOC(=O)c1ccc(N)cc1`: the Potency result is “inactive”.

Consider `Cc1c[nH]c2ccccc12`, for which the Potency result was “inactive”.

The next assay concerns CP291. The assay is described as above. The conditions noted are these: P. falciparum in erythrocytes, SYBR Green DNA, 72 h; series mostly up to 28.7 µM. Summed up:
as §1
As for `C#C[C@]1(O)CC[C@H]2[C@@H]3CCc4cc(OC)ccc4[C@H]3CC[C@@]21C`, the Potency result was “inactive”.

As for `CCCCNC(=O)NS(=O)(=O)c1ccc(N)cc1`, the Potency result is “inactive”.

Consider `Nc1ccc(C(=O)NCC(=O)O)cc1`, for which the Potency entry is “inactive”.

Turning to `OC1C(O)C(O)C(O)C(O)C1O` (stereo not given), the Potency result was “inactive”.

On to `O=S(=O)(O)c1ccc(O)cc1`, for which the Potency entry was “inactive”.

Regarding `COc1cc(C(=O)NCc2ccc(OCCN(C)C)cc2)cc(OC)c1OC`, the Potency entry was “inactive”.

For the compound `COc1cc(C)nc(-n2nc(C)cc2OC)n1`, the Potency result is “inactive”.

On to `CC(=O)Oc1ccc(C)cc1`, for which the Potency entry is “inactive”.

Regarding `CC(=O)NC(=O)c1ccccc1O`, the Potency result is “inactive”.

`FC(F)(F)C(F)(F)C(F)(F)C(F)(F)C(F)(F)C(F)(F)C(F)(F)C(F)(F)Br`: the Potency result is “inactive”.

Take `c1ccc(-c2nc[nH]c2-c2ccccc2)cc1`: the Potency entry is “inactive”.

Consider `CCNC(=O)NCc1cccc(Cl)c1`, for which the Potency entry is “inactive”.

For the compound `O=C(O)Cc1csc(-c2ccc(Cl)cc2)n1`, the Potency entry is “inactive”.

Consider `Nc1nc(-c2ccccc2)c(Br)c(=O)[nH]1`, for which the Potency result is “inactive”.

For the compound `O=c1[nH]c(=O)n([C@H]2C[C@H](O)[C@@H](CO)O2)cc1F`, the Potency result is “inactive”.

Consider `CC(=O)Nc1ncc([N+](=O)[O-])s1`, for which the Potency result was “inactive”.

For `Cc1cccc(C)c1NC(=O)CN1CCCCCC1`, the Potency result was “inactive”.

Turning to `CC[C@H](c1ccc(O)cc1)[C@@H](CC)c1ccc(O)cc1`, the Potency entry is “inactive”.

Regarding `Cc1c(-c2ccccc2)oc2c(C(=O)OCCN3CCCCC3)cccc2c1=O`, the Potency result was “inactive”.

As to `CCCCCCCCCCCCCCCCO`, the Potency entry is “inactive”.

Take `Oc1ccccc1C=NCc1ccccc1`: the Potency result was “inactive”.

`CCN(CC)CCNC(=O)COc1ccc(OC)cc1`: the Potency entry was “inactive”.

Regarding `COc1cc(N)c(Cl)cc1C(=O)NC1CCN(Cc2ccccc2)CC1`, the Potency result was “inactive”.

For `Cc1cc(NS(=O)(=O)c2ccc(N)cc2)nc(C)n1`, the Potency result is “inactive”.

Consider `CC(=O)OC[C@H]1O[C@@H](n2ncc(=O)[nH]c2=O)[C@H](OC(C)=O)[C@@H]1OC(C)=O`, for which the Potency entry was “inactive”.

With `CCOc1ccccc1OCCN[C@H](C)Cc1ccc(OC)c(S(N)(=O)=O)c1`, the Potency entry was “inactive”.

`O=C(NCCc1c[nH]c2ccccc12)c1cccnc1`: the Potency entry was “inactive”.

Consider `Cc1ccccc1OCC(O)CO` (stereo not given), for which the Potency result was “inactive”.

Turning to `Cc1cc(C)cc(OCC2CNC(=O)O2)c1` (stereo not given), the Potency result was “inactive”.

On to `CCOc1cc(OCC)c(C(=O)CCC(=O)O)cc1OCC`, for which the Potency result is “inactive”.

With `N#CCC(=O)NN`, the Potency entry was “inactive”.

For the compound `O=C(O)C(Cc1cc(I)c(O)c(I)c1)c1ccccc1` (stereo not given), the Potency entry is “inactive”.

Regarding `CCCCCCCC/C=C\CCCCCCCCN`, the Potency result was “inactive”.

For the compound `CC1=C(C(=O)O)N2C(=O)[C@@H](NC(=O)[C@H](N)c3ccccc3)[C@H]2SC1`, the Potency entry is “inactive”.

On to `CCN(CC)CCNc1ccc(CO)c2sc3ccccc3c(=O)c12`, for which the Potency is 4.78 µM (active).

`Cl/C(=C\n1cncn1)c1ccc(Cl)cc1Cl`: the Potency result was “inactive”.

Regarding `CCCCCCCCCCCCCCCC(=O)O`, the Potency result was “inactive”.

Consider `CC(C)CCCC(C)N` (stereo not given), for which the Potency entry is “inactive”.

Take `CCOC(=O)c1ccc(N)cc1`: the Potency result was “inactive”.

On to `Cc1c[nH]c2ccccc12`, for which the Potency entry was “inactive”.
